Measurements reported in PubChem BioAssay (NCI).
Compounds without any hit were thinned out: in the full panel of roughly 79,000, 15% have a hit. Active and inactive are the calls of the source. No stated cut-off is given here; in the data, active means growth inhibition above about 70%; inactive means the rest.

Key:
[1] = NCI Yeast Anticancer Drug Screen. Data for the rad50 strain (AID 155);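 further: 0% = growth of vehicle-only cultures of the same strain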; details: S. cerevisiae rad50 strain growth inhibition; at 50.0 µM; active compounds read high
Outline: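 Yeast carrying a defined DNA repair defect were exposed to test compounds, and growth was compared with vehicle-treated controls to give percent inhibition.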

[2] = NCI Yeast Anticancer Drug Screen. Data for the mec2-1 strain (AID 157); details: S. cerevisiae mec2-1 strain, at 50.0 µM, active compounds read high
Outline: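 Each compound was tested on mec2-1 yeast, a strain altered in DNA damage repair or cell cycle control. Growth inhibition is reported relative to vehicle.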

[3] = NCI Yeast Anticancer Drug Screen. Data for the sgs1 mgt1 strain (AID 161);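 further: 0% = growth of cultures given vehicle only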; details: S. cerevisiae sgs1 mgt1 strain, at 50.0 µM, active compounds read high
Outline: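 Test agents were incubated with a DNA-repair-mutant yeast strain. Growth was then read and compared against vehicle-treated controls.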

[4] = NCI Yeast Anticancer Drug Screen. Data for the cln2 rad14 strain (AID 165);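 further: 0% = growth equal to vehicle treated cultures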; details: S. cerevisiae cln2 rad14 strain, at 50.0 µM, active compounds read high
Outline: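 Test compounds were added to cln2 rad14 yeast cultures; inhibition of growth was then determined by comparison with vehicle treatment.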

[5] = NCI Yeast Anticancer Drug Screen. Data for the bub3 strain (AID 167); details: S. cerevisiae bub3 mutant strain, at 50.0 µM, active compounds read high
Outline: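 Compounds were applied to a genetically altered yeast strain carrying a cell-cycle control defect. Growth inhibition was scored against vehicle-treated controls.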

[6] = NCI Yeast Anticancer Drug Screen. Data for the mlh1 rad18 strain (AID 175); details: S. cerevisiae mlh1 rad18 strain growth inhibition; at 50.0 µM; active compounds read high
Outline: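 Inhibition values reflect reduced growth of mutant yeast versus vehicle-treated controls following compound exposure; the mutations affect DNA damage repair.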

Measured: growth inhibition

COC(=O)C(=O)C1CCc2c(ccc3c2CCCC3)C1 (stereo not given)
inactive: [1] 0.8% | [2] 17.4% | [3] 22.9% | [4] -8.8% | [5] 8.2% | [6] 10.2%

C=C1C2CCC3(CCC4C5(C)CCCC4(CN(CCO)C5)C3C2)C1O (stereo not given)
inactive: [1] -13.6% | [2] -39.9% | [3] -4.45% | [4] 12.8% | [5] -13.4% | [6] -1.15%

c1cc2nc(c1)CSCCCCCCCCSC2
inactive: [1] -3.25% | [2] 41% | [3] 17.8% | [4] -10.1% | [5] 55% | [6] 36%

CCOC(=O)c1cnc2[nH]ccn2c1=O
inactive: [1] -26.9% | [2] -43.3% | [3] -4.45% | [4] 10.3% | [5] -6.55% | [6] -8.75%

O=C(/C=C/c1cc2ccccc2o1)N1CCN(c2ccccn2)CC1
inactive: [1] 28.6% | [2] 27.6% | [3] 39.2% | [4] 11.3% | [5] 17.9% | [6] 15.8%

CC(C)(O)C(Cc1ccccc1)c1ccccc1 (stereo not given)
inactive: [1] 0.55% | [2] 7.9% | [3] -16.1% | [4] -2.1% | [5] -23.6% | [6] 0.8%

CC1(C)Oc2ccc(NC(=O)CCC(N)C(=O)O)cc2O1 (stereo not given)
inactive: [1] -28.2% | [2] -52.7% | [3] -1% | [4] 11.5% | [5] 16.5% | [6] -18.1%

CCCC(C)(CC)C(=O)O (stereo not given)
inactive: [1] 7.45% | [2] -14.8% | [3] 14.4% | [4] -10.3% | [5] 1.95% | [6] 34.8%

O=C(OCCN1C(=O)c2cccc3c(Br)ccc(c23)C1=O)OCc1ccccc1
active: [1] 86.2% | [6] 70.3%
inactive: [2] 48.5% | [3] 60.1% | [4] 49.4% | [5] 61.7%

O=C(NCCCCCCNC(=O)c1cc(-c2ccccc2)nc2ccccc12)c1cc(-c2ccccc2)nc2ccccc12
inactive: [1] -33% | [2] -18% | [3] -42.6% | [4] -17.4% | [5] -27.3% | [6] -17.4%

NNc1nc2ccccc2[nH]1
inactive: [1] 16.6% | [2] -0.1% | [3] -34.9% | [4] -14.4% | [5] 8.9% | [6] 8.85%

COC(=O)c1cc(Cl)c(C(=O)OC)cc1Cl
inactive: [1] 4.1% | [2] 3% | [3] 3.85% | [4] 0.6% | [5] 7.4% | [6] 8.6%

O=S1(=O)CCNc2ccccc2O1
inactive: [1] -3.15% | [2] -6.4% | [3] -3.55% | [4] -15.2% | [5] 7.2% | [6] 3.15%

Cc1ccc([N+](=O)[O-])c(N)c1
inactive: [1] 40.5% | [2] 27.4% | [3] 26.1% | [4] 18.9% | [5] 4.65% | [6] 26.4%

O=C1NC(=S)N/C1=C\c1ccco1
inactive: [1] 21.9% | [2] 10.2% | [3] 0.5% | [4] 15.2% | [5] 26.5% | [6] 32%

COC(=O)c1cc(O)c(C(=O)OC)s1
inactive: [1] 3.05% | [2] -9.75% | [3] -0.55% | [4] -27.9% | [5] 14.8% | [6] 11.2%

CNC1C(=O)C(C)C(O)(C(CC(C)C(O)/C=C/C=C/CNC(=O)C(C)(C)C(O)\C(C)=C/C=C\C=C\Cc2cnc(C)o2)OC)C12C(=O)OC2COC (stereo not given) (tested in a mixture with another compound)
inactive: [1] 2.6% | [2] -22.1% | [3] -7.75% | [4] 2.95% | [5] 12.9% | [6] 6.35%

CN(C)CCCn1c(=O)nc2n(-c3ccccc3)c3ccccc3nc-2c1=O
inactive: [1] 9.3% | [2] 4.5% | [3] -10.4% | [4] 8.75% | [5] 2.35% | [6] -44.5%

COc1ccccc1C1C2=C(COC2=O)Oc2cc3c(cc21)OCO3 (stereo not given)
inactive: [1] -20.8% | [2] -8.25% | [3] -29.1% | [4] 3.75% | [5] 0.4% | [6] -11.9%

COc1ccc(CSC(=S)Nc2ccc(N=Nc3ccccc3)cc2)cc1
inactive: [1] 33.7% | [2] 11.6% | [3] 24.6% | [4] 25.4% | [5] -7.3% | [6] 1.55%

CCN(CC)CCCC(C)Nc1cc(C)nc(Nc2nc3cc(Cl)c(Cl)cc3[nH]2)n1 (stereo not given)
inactive: [4] 56.2%
active: [1] 96.8% | [2] 94.1% | [3] 97.4% | [5] 83.9% | [6] 95.8%

Cc1cccc(CSc2nc(N)nc3ncn(C4CC(O)C(CO)O4)c23)n1 (stereo not given)
inactive: [1] -20.9% | [2] 3.5% | [3] 10.7% | [4] -48.2% | [5] 2.05% | [6] -19.6%

Cc1cccc(C)c1NC(=O)/C(Cc1nc2ccc([N+](=O)[O-])cc2[nH]c1=O)=N\NC(N)=O
inactive: [1] 55.4% | [2] 50.6% | [3] 30.9% | [4] 8.85% | [5] 66.5% | [6] 41.4%

CC1(C)C(=NN=C(N)N)C(C)(C)C1=NN=C(N)N
inactive: [1] -3.35% | [2] -6.95% | [3] -15.8% | [4] 29.3% | [5] -18.5% | [6] 14.7%

CC1(C)CC(N2CCN(C3CC(C)(C)NC(C)(C)C3)CC2)CC(C)(C)N1
inactive: [1] -12.7% | [2] -19.6% | [3] -18.8% | [4] -8.3% | [5] -14.2% | [6] -29.6%

CN(C)C(N)=Nc1ncnc2ccccc12
inactive: [1] -14.6% | [2] 15.2% | [3] 0.45% | [4] 15.7% | [5] -5.85% | [6] -1.8%

CC(=O)c1sc(Nc2ccc(S(=O)(=O)Nc3nc(C)cc(C)n3)cc2)nc1C
inactive: [1] 15.6% | [2] -0.75% | [3] 8.9% | [4] 31.3% | [5] -11.7% | [6] -10.1%

CC(C)/C=N\n1c(N)c(C#N)c(C#N)c1C(C)C
inactive: [1] -4.9% | [2] -5.2% | [3] -37% | [4] 5.95% | [5] -52.8% | [6] -33.6%

CCOc1ccccc1NC(=O)C(=O)C(/C(=N/N)C(=O)OC)c1nc2ccc([N+](=O)[O-])cc2[nH]c1=O (stereo not given)
inactive: [1] 16.9% | [2] -10% | [3] 5.7% | [4] 15.4% | [5] -1.35% | [6] 9.25%

O=C(O)CSc1ncnc2nc[nH]c12
inactive: [1] 1.6% | [2] -30.2% | [3] 1.9% | [4] 27.6% | [5] -5.25% | [6] -12.9%

O=C(Nc1ccccc1)OC1CCCC12CC2 (stereo not given)
inactive: [1] 8.7% | [2] 4.9% | [3] -16.1% | [4] -4.8% | [5] -2.25% | [6] 23.1%

CC(=O)/C(=C\c1ccccc1)C(=O)CCN(C)C
inactive: [1] 21.9% | [2] 36.6% | [3] 14.4% | [4] 12.2% | [5] 7% | [6] -9.9%

CC(C)(C#CCOC(=O)c1ccc([N+](=O)[O-])cc1)OC(=O)c1ccc([N+](=O)[O-])cc1
inactive: [1] 9.25% | [2] -3.7% | [3] 18.5% | [4] 32.1% | [5] 1.5% | [6] 5.35%

CC(C)(C#N)CCCCC(C)(C)C#N
inactive: [1] 3.1% | [2] 0.7% | [3] 1.2% | [4] 11.8% | [5] 12.4% | [6] 3.8%

O=c1[nH]cnc2c1ncn2CCCc1ccccc1
inactive: [1] -1% | [2] 7.5% | [3] 2.8% | [4] -69.6% | [5] 3% | [6] -17.1%

CCOC(=O)NC(NC(=O)OCC)c1ccc(OC)cc1
inactive: [1] -7.7% | [2] -1.95% | [3] 1.75% | [4] 42.7% | [5] -6.55% | [6] -10.1%

N#C/C(=C\n1c(=S)[nH]c2ccc([N+](=O)[O-])cc21)c1cccc(Cl)c1
inactive: [1] -25.2% | [2] -13.9% | [3] -34.1% | [4] 3.75% | [5] -2.45% | [6] -11.2%

O=C1c2cn[nH]c2N=C(Nc2ccccc2)C1N=Cc1ccc([N+](=O)[O-])cc1 (stereo not given)
inactive: [1] -32.6% | [2] -45.2% | [3] -13.8% | [4] 12.5% | [5] -24.3% | [6] -17.9%

NC=O
inactive: [1] -9.45% | [2] 11.2% | [3] 7.1% | [4] -1.4% | [5] -0.15% | [6] -11.7%

CCCCC(O)(CCC)CCCC
inactive: [1] -8.75% | [2] -6.95% | [3] 3.75% | [4] -36.9% | [5] -1.25% | [6] 2.55%
